Assay outcomes as filed in PubChem BioAssay.
The list is not random: actives were taken first. Their share in the collection is about 1.2%.
cardiac RTF act – increases calcium sensitivity of human cardiac regulated thin filaments; IANBD-labeled TnC RTF fluorescence at EC20 calcium; 0% EC20 calcium, 100% full calcium; activation, % at 7.2 µM; 340,000 compounds, 0.24% hits;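 active = activation above the mean over all tested compounds plus 3 SD, cut at about 30% in these data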;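 note: rise in fluorescence read as greater calcium sensitivity of cardiac thin filaments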
Bcl-xL primary – blocks human Bcl-xL binding to Bim BH3 peptide; inhibition, % at 10.9 µM; AID 2129; Q07817; GST-Bcl-xL / FITC-Bim BH3 peptide fluorescence polarization; 320,000 compounds, 0.7% hits;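 active = inhibition above the mean of all tested compounds plus 3 SD, cutoff set per campaign, cut at about 30% in these data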;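 note: 0% = DMSO wells and 100% = unlabeled Bim-BH3 peptide competitor; inhibitors lower millipolarization by displacing the labeled peptide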
E coli Lon inh – inhibitors of E. coli Lon protease; purified E. coli Lon protease, fluorescence polarization; inhibition, % at 7.94 µM; 360,000 compounds, 0.42% hits; in the data active = inhibition above about 13%, passing the limit was not always enough;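 note: 0% = enzyme with probe and DMSO and 100% = no enzyme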
Target sequence (P0A9M0 whole entry, looked up): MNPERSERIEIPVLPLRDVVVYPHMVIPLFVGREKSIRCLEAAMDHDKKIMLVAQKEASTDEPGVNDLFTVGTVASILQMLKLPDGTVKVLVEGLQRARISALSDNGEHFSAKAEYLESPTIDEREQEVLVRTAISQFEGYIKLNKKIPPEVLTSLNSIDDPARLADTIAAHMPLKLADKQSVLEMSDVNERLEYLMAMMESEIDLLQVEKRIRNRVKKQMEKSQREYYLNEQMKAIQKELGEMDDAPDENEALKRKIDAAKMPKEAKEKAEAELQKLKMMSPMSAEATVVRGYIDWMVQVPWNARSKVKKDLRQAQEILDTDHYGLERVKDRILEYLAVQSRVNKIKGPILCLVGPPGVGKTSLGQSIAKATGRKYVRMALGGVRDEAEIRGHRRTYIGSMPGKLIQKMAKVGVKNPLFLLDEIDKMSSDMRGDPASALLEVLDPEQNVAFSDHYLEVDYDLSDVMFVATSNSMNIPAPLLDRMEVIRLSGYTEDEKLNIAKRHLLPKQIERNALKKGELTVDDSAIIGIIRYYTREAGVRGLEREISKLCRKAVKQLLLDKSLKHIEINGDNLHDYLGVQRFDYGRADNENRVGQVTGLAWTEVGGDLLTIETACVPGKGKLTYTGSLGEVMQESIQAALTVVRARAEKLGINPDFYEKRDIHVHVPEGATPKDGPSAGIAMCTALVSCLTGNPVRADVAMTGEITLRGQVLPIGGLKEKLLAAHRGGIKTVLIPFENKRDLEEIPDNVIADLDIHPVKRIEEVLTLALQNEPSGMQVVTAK
RTF Ca sens inh – cardiac RTF calcium desensitization. IANBD-labeled cardiac RTF, Ca2+ fluorescence. inhibition, % at 7.15 µM. 340,000 compounds, 0.12% hits;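 active = inhibition above the mean inhibition of all tested compounds plus 3 SD, cut at about 17% in these data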;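 note: assay run at fixed EC70 calcium of 1.6 mM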
GLD-1 TGE inh – GLD-1-TGE RNA interaction inhibition (C. elegans) | inhibition, % at 5.96 µM | AID 2280 | purified GLD-1 + fluorescein TGE RNA, fluorescence polarization | Q17339 | 320,000 compounds, 0.44% hits;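 active = percent inhibition above a per-plate cutoff, the plate mean of test compounds plus 3 SD, cut at about 30% in these data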;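 note: 0% = DMSO wells with GLD-1 and probe and 100% = wells lacking GLD-1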
eLon confirm – confirmation of E. coli Lon protease inhibitors | 1,400 compounds, 31% hits | shares compounds with E coli Lon inh | AID 602230 | purified E. coli Lon, fluorescence polarization | inhibition, % at 7.94 µM; in the data active = inhibition above about 16%;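 note: 0% = enzyme with probe and DMSO and 100% = no enzyme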
* marks the source's active call; other numbers are inactive results; i = inactive; / = no result given; + = active, no number.

SMILES	cardiac RTF act	Bcl-xL primary	E coli Lon inh	RTF Ca sens inh	GLD-1 TGE inh	eLon confirm
CCCCn1c(=NC(=O)c2cccnc2)c(C#N)cc2c(=O)n3cccc(C)c3nc21	14	46*	24*	-19	12	2
CC(NC(=O)COC(=O)C12CC3CC(CC(Br)(C3)C1)C2)c1ccccc1 (stereo not given)	-1	/	26*	-6	8	-1
CN(N=Nc1cccc([N+](=O)[O-])c1)c1ccccc1	-2	1	2	5	-5	/
CCOc1ccc(/C=C2/C(=N)N3OC(C)=CC3=NC2=O)cc1OC	-7	2	4	2	11	/
CN1CCN(c2ncnc3c2ncn3[C@H]2CN(Cc3ccc(Cl)cc3)C[C@@H](CO)O2)CC1	/	/	-23	/	/	/
COC(=O)c1scc(C)c1N/N=C(\C)c1ccc(F)cc1F	3	1	5	-1	3	/
COc1ccc(-c2ccc(C(=O)N3CCOCC3)c3occc23)c(C)c1	/	/	23*	/	/	0
CCCCOc1cccc(C(=O)NC(=S)Nc2cccnc2)c1	2	2	19*	-3	-5	-46
CCCCn1c(=O)[nH]c2nc3cc(N)ccc3nc2c1=O	767*	+	+	i	+	+
N=c1c2c(-c3ccccc3)c(-c3ccccc3)n(Cc3ccco3)c2ncn1CCCN1CCOCC1	-5	6	14*	2	0	-1
O=c1c(/C=C(\O)c2ccc(F)cc2)nc2ccccc2n1-c1ccccc1	51*	3	+	-13	-17	-205
COc1cc(OC)cc(C(=O)N[C@H](C(=O)OCn2nnc3ccccc3c2=O)C(C)C)c1	1	3	16*	-3	-2	-8
COc1ccc(NS(=O)(=O)c2ccc(OC)c(N(C)S(=O)(=O)c3ccc(Cl)cc3)c2)cc1	0	0	3	-2	4	/
COc1ccc(C(=O)N[C@H](C(=O)OCn2nnc3ccccc3c2=O)C(C)C)cc1	-5	/	5	6	/	/
COc1cc(OC)c(NC(=O)C2CCCO2)cc1Cl (stereo not given)	8	4	7	-4	2	/
Cc1nc2ccccc2c(=O)n1CCc1ccccc1	-4	3	5	-7	7	/
O=C(COC(=O)CNS(=O)(=O)c1c(F)cccc1F)NC(=O)NC1CCCCC1	-3	2	27*	3	9	-8
N#CC(C#N)=C1C=CC=CN1/C(=C\c1ccccc1)C(=O)c1cccs1	12	29	25*	-17	6	9
CC/C(=C\C(=O)c1ccncc1)Nc1ccc(O)cc1	1	8	26*	-2	6	-4
Cc1cc(C)n(-c2nc3ccccc3n3nnnc23)n1	0	1	3	-8	3	/
COc1ccc(OC)c(-c2oc3ccccc3c(=O)c2O)c1	2	2	-8	-3	4	/
Cc1ccc(C(=S)N2CCN(Cc3ccccc3)CC2)s1	0	9	-1	-12	10	/
Cn1c(C(O)C(O)c2ccccc2)nc2ccccc21 (stereo not given)	-1	-1	4	-2	-1	/
COc1cccc(CNc2nc3cc(-c4ccccc4CO)sc3c(=O)n2C)c1	/	/	-3	/	/	/
CN(c1ccccc1)S(=O)(=O)c1ccc(Cl)nc1	0	6	1	10	-6	/
SMILES	cardiac RTF act	Bcl-xL primary	E coli Lon inh	RTF Ca sens inh	GLD-1 TGE inh	eLon confirm
CCCn1c(C(C)Nc2nc(C)cs2)nc2cc(Cl)c(Cl)cc21 (stereo not given)	-2	0	116*	-6	6	-2
O=C(O)c1ccccc1C(=O)NCCc1c(C(=O)O)[nH]c2ccc(Cl)cc12	2	-2	8	-12	-1	/
COC/C=C/C1=CC2=CC(=O)C(C)(OC(=O)c3cnc4ccccc4n3)C(=O)C2=CN1C1CCCCC1 (stereo not given)	/	22	/	/	14	/
O=C(CSc1nc(-c2ccc(F)cc2)nc2c1Cc1ccccc1O2)Nc1ccc(C(=O)O)cc1	-17	/	-11	12	/	/
Cc1ccc(C(NC(=O)C2CCN(CCOc3ccccc3)CC2)c2ccccn2)cc1 (stereo not given)	/	/	15*	/	/	-3
C[C@H](NC(=O)C1CC(=O)N(c2ccc(F)cc2)C1)C(=O)N1CCCCC1 (stereo not given in full)	-7	0	20*	-2	-3	5
CCOc1ccccc1N1CCN(C(=O)c2cccc(S(=O)(=O)N3CCOCC3)c2)CC1	8	0	4	-4	-1	/
O=C(N/N=C/c1ccc(-c2ccc(S(=O)(=O)Nc3ncccn3)cc2)o1)c1cc2ccccc2cc1O	-18	14	26*	15	6	30*
CCOC(=O)C(=C1Nc2ccccc2N1)n1c(-c2ccco2)nc2ccccc21	/	/	41*	/	/	20*
CC1CCCC(C)N1C(=S)SCC(=O)O (stereo not given)	-2	-3	1	-7	-1	/
Cc1ccc(-c2ccccc2NC(=O)CCl)o1	-4	8	-2	-3	2	/
Nc1cc(S(=O)(=O)O)cc([N+](=O)[O-])c1O	-5	7	-3	-7	4	/
CC1CN(Cc2csc(-c3ccc(Cl)cc3)n2)CC(C)O1 (stereo not given)	5	3	15*	-1	9	-7
CN1CCN(CC(C)(C)NS(=O)(=O)c2ccc(Cl)cc2)CC1	8	4	-4	-11	7	/
Cc1ccc(O)c(CP(=O)(c2ccccc2)c2ccccc2)c1	-5	6	-5	1	9	/
Cc1ccccc1-n1c(SCc2c(C)noc2C)nnc1-c1cccnc1	22	133*	63*	-42	89*	45*
CCCC(c1nnnn1CCOC)N1CCN(C(=O)c2ccco2)CC1 (stereo not given)	2	12	29*	-3	-4	-7
COCCCn1c(=NC(=O)c2ccncc2)c(C#N)cc2c(=O)n3cccc(C)c3nc21	11	41*	38*	-6	19	22*
CCNC(=S)N(Cc1cc2c(C)ccc(C)c2[nH]c1=O)C1CCCC1	3	11	-2	-6	3	/
COc1ccc(S(=O)(=O)N2C3CCC2CC(NC(=O)NC2CCCCC2)C3)cc1 (stereo not given)	-2	2	82*	-4	3	0
CSc1nc(Oc2ccccc2)c2sccc2n1	2	-4	-1	5	8	/
CN(C(=O)C(=O)c1cn(CC(=O)N2CCCC2)c2ccccc12)C1CCCCC1	-2	7	39*	-3	3	-12
COc1ccccc1N(CC(=O)NC1CCCC1)C(=O)CCC(=O)Nc1ccccn1	-3	4	18*	-17	9	-18
Cc1ccsc1C(=O)N1CCN(c2ncc(C(F)(F)F)cc2Cl)CC1	2	2	23*	0	3	-6
CCCCc1ncc(CN2CCC(n3nccc3NC(=O)c3ccccc3Cl)CC2)[nH]1	1	0	19*	-7	-4	6
Fc1ccc(C2=CC(c3ccco3)n3ncnc3N2)cc1 (stereo not given)	70*	152*	79*	-83	96*	-3
